Screening results: PubChem, several laboratories
Most compounds without a hit are left out; they make up all but 3.1% or so of the library.
S1P3 antagonist – S1P3 receptor antagonists, primary screen, cell-based; Sphingosine 1-phosphate receptor 3 (Homo sapiens), Q99500; CHO S1P3 NFAT-BLA reporter, FRET fluorescence, antagonist mode; inhibition, % at 4.98 µM; actives 0.27% (n = 170,000);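 active means inhibition above the plate cutoff, the mean inhibition of test wells on that plate plus 3 SD, cut at about 28% in these data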;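 further: cells challenged with S1P at its EC80 of 0.8 µM; blue over green emission ratio from cleaved BLA substrate after 4 h stimulation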
Target sequence (Q99500 whole entry, looked up): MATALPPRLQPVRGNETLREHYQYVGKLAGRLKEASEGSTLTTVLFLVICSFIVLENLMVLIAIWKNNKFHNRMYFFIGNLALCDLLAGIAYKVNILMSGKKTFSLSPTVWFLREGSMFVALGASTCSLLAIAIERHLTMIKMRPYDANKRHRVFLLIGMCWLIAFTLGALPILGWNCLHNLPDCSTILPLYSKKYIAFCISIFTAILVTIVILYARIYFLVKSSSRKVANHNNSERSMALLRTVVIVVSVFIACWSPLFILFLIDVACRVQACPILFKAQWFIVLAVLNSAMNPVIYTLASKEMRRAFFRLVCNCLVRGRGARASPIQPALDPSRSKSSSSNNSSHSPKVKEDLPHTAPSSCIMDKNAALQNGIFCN
KCC2 mod – KCC2 cotransporter modulators, thallium flux, primary screen, cell-based, HEK293 KCC2, FluoZin-2 fluorescence, MLSMR. KCC2 cells, thallium flux FluoZin-2 fluorescence. B-score of Tl+ flux slope (higher = more flux/activation; lower = inhibition) at 10 µM. AID 1456, 2008. Solute carrier family 12 member 5 (Homo sapiens), Q9H2X9. actives 2.2% (n = 190,000);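 active means thallium flux slope and its plate-corrected score both differing from the plate sample mean at a set confidence after two filtering rounds, in either direction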;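 further: slope of fluorescence scaled to starting intensity during 10 to 20 s after thallium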
EP2 antag – human EP2 receptor antagonists, primary screen, TR-FRET cAMP, C6 glioma cells | inhibition, % at 25 µM | Prostaglandin E2 receptor EP2 subtype (Homo sapiens), P43116 | AID 1422, 2008 | actives 0.52% (n = 260,000) | C6 glioma cells expressing human EP2; cells stimulated with saturating PGE2;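 active means percent inhibition above 40 after rounding to a whole number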;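 further: rat C6 glioma host cells with rolipram phosphodiesterase inhibitor present; the protocol text gives 20 µM as final concentration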
EP2 modulator – EP2 receptor modulators, cAMP readout, primary screen, cell-based, HTRF cAMP, PGE2 stimulation | EP2-expressing cells, cAMP HTRF FRET, PGE2 co-stimulation | induction, % at 25 µM | actives 0.83% (n = 260,000) | AID 940, 2007;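 active means compounds whose cAMP rise, as percent of the full-agonist control response, exceeds 60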;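 further: rat C6 glioma line stably carrying human EP2 under a CMV promoter; the protocol text gives 20 µM as final concentration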
Hits are given with their value; . = inactive; / = no result shown; ! = not confirmed by another sample.

SMILES | S1P3 antagonist | KCC2 mod | EP2 antag | EP2 modulator
O=C(COc1ccccc1-c1ccccc1)c1ccccc1 | . | . | . | .
COc1ccc(CNc2nc3ccccc3n2C)c(OC)c1 | . | . | . | .
Cc1cccc(C(=O)NC(=S)NNC(=O)COc2c(C)cccc2C)c1 | . | 36.8 | . | .
CC1=NOC(=O)/C1=C\c1ccc(-c2ccc(Cl)c(C(=O)O)c2)o1 | . | . | . | .
C[C@H]1CCCC2(CC[N+](C)(CCC[N+](C)(C)C)CC2)C1 (some centres not stated) | / | / | 48.1 | .
Cc1ccc(NC(=O)CN2C(=O)C(C)(C)Oc3ccc(C(=O)NC(C)C)cc32)cc1C | / | / | . | .
Cc1c(N2CCCC2)cc2c(c1NC(=O)c1ccccc1Cl)C(C)(C)CC2(C)C | . | . | 46.8! | .
O=C(CSc1ncnc2c1oc1ccccc12)N1CCN(c2ccccc2)CC1 | . | . | . | /
O=C(Cc1ccccc1Cl)NCCN1CCC(O)(c2cccc(F)c2)CC1 | / | / | . | .
c1ccc(-c2cc(-c3ccc(N4CCOCC4)cc3)nc3ccccc23)cc1 | . | . | . | .
C#CCNC(=O)C1=C[C@@H](c2cn(C(C)=O)c3ccccc23)C[C@@H](OCc2ccc(CO)cc2)O1 | . | . | . | .
CCc1nc2scc(-c3ccc(C)cc3)c2c(=O)n1CCO | / | / | . | .
O=C(O)c1cc(-c2ccc(-c3ccccc3)cc2)nc2cc3ccccc3cc12 | / | / | 45.7 | .
O=C(C[N+]1(c2ccccc2)CCOCC1)c1ccccc1 | / | / | 53.4 | .
Cc1c(C#N)c2ccccc2n1CC(=O)N1CCCCC1 | / | / | . | .
CN(C)Cc1ccc(-c2cc3onc(-c4ccccc4)c3c(=O)n2C)cc1 | / | / | 44.2 | .
O=c1c2ccccc2c(-c2ccccc2)nn1-c1ccccc1 | . | . | . | .
CCc1ccc2[nH]c(=O)c(C(c3nnnn3Cc3ccccc3)N3CCCc4ccccc43)cc2c1 (configuration not stated) | / | / | . | 66.4
Nc1c(C(=O)c2ccc(Cl)cc2)oc2ccccc12 | . | . | . | .
Cc1[nH]c2c(ccc3cccnc32)c1C | . | . | . | .
CCN(CC)CC[n+]1ccc2c(C)c3[nH]c4ccccc4c3c(C)c2c1 | / | / | 58.2 | .
CCN1C(=O)C2(SC(NC(C)=O)=NN2C(C)=O)c2ccccc21 (configuration not stated) | / | / | . | .
COc1ccc(NC(=O)CC2C(=O)N(Cc3ccccc3)C(=S)N2CCN2CCOCC2)cc1 (configuration not stated) | . | . | . | .
CCc1ccc2[nH]c(=O)c(CN(CC3CCCO3)C(=S)NCc3ccccc3)cc2c1 (configuration not stated) | / | / | . | 65.9
CCc1nc2ccccc2nc1N1CCN(S(=O)(=O)c2ccc(Cl)cc2)CC1 | . | . | . | .
SMILES | S1P3 antagonist | KCC2 mod | EP2 antag | EP2 modulator
Cc1n(-c2ccccc2)c2ccccc2[n+]1C | / | / | . | .
CN(C)S(=O)(=O)c1ccc(S(=O)(=O)N2CCCC(C(=O)NC(C)(C)C)C2)cc1 (configuration not stated) | / | / | . | .
CC(C)N(Cc1ccccc1)C(=S)NC(=O)C1(C)CC1(Cl)Cl (configuration not stated) | . | 84.6 | . | .
COc1ccc(OC)c(NC(=O)CN(c2ccc(C(C)C)cc2)S(=O)(=O)c2c(C)noc2C)c1 | 54.1 | / | . | .
COc1ccccc1NC(=O)NC1CC2CCCC(C1)N2Cc1cccs1 (configuration not stated) | / | / | . | .
O=C1NC(=S)/C(=C\c2ccc(-c3ccccc3Cl)o2)S1 | . | 25 | . | .
COc1ccc(CN(Cc2cc3cc(C)cc(C)c3[nH]c2=O)Cc2nnnn2C(C)(C)C)cc1 | / | / | . | .
COC(=O)c1c(NC(=O)c2ccccc2Cl)sc(C(=O)Nc2ccccc2OC)c1C | / | / | . | .
O=C(Nc1ccccc1Oc1ccccc1)C1CCCC1 | . | . | . | 61
CCc1nnc(NC(=O)CSc2nnnn2-c2ccc3c(c2)OCO3)s1 | / | / | . | .
O=C(Nc1nnc(-c2ccccc2)o1)c1ccc(Cl)cc1 | . | 64 | . | .
C#Cc1ccc([C@@H]2C=C(C(=O)N3CCN(Cc4ccccc4)CC3)O[C@H](OCC)[C@H]2CCCO)cc1 | . | -3.78 | . | .
Oc1ccc(Cl)cc1/C=C/c1ccc2cccc(O)c2n1 | . | . | . | .
CCCNC(=S)N(Cc1cc2c(C)cc(C)cc2[nH]c1=O)C1CCCCC1 | / | / | . | 60.7
C=C(C)Cn1c(SCc2ccc(Cl)cc2)nc2c1c(=O)[nH]c(=O)n2C | / | / | . | 70.8
N#Cc1nc(Cc2cccc3ccccc23)oc1N1CCC(C(N)=O)CC1 | . | -7.41 | . | .
O=C1Nc2ccccc2C(=O)C1(Cl)Cc1ccccc1 (configuration not stated) | / | . | 112.2 | .
COc1cc2oc(=O)c(Br)c(C)c2c(OC)c1OC | . | / | 44.3 | .
COc1ccc(O)c(CN(Cc2cccnc2)C2CC(C)(C)NC(C)(C)C2)c1 | / | / | . | .
COc1cc(C2c3c(oc4ccc(C)cc4c3=O)C(=O)N2c2cc(C)ccn2)cc(OC)c1OC (configuration not stated) | 99.0 | / | / | /
CCOc1ccccc1NC(=O)COC(=O)c1cccs1 | / | / | . | .
CCCOc1ccc(C(=O)NNC(=S)NC(=O)c2cc(-c3ccc(Cl)cc3)nc3ccccc23)cc1 | / | . | . | .
O=C(NC(=S)N1CCCc2ccccc21)c1ccc([N+](=O)[O-])cc1 | / | / | . | .
CC(C)OC(=O)Cn1ncc2cccn2c1=O | / | / | . | .
CC(C)N(C(=O)CSc1nc2ccccc2n1CC(=O)N1C(C)CCCC1C)C(C)C (configuration not stated) | / | / | . | .
SMILES | S1P3 antagonist | KCC2 mod | EP2 antag | EP2 modulator
CC(C)(C)C(=O)NC(=S)NNC(=O)c1sc2ccccc2c1Cl | . | 48 | . | .
CC(C)N1CC=C2C(C1)C(c1ccc(Cl)cc1)C(C#N)=C(N)C2(C#N)C#N (configuration not stated) | / | / | . | 78.8
COc1ccc(-c2c(C)nn3c(NCCc4ccccn4)cc(C)nc23)cc1 | / | / | / | .
CCP(=O)(c1cccc([N+](=O)[O-])c1)c1cccc([N+](=O)[O-])c1 | . | . | . | .
CCN(CC)CCn1c(=S)[nH]c2ccccc2c1=O | . | . | . | .
O=C(COC(=O)c1ccccn1)Nc1cc(C(F)(F)F)ccc1Cl | / | / | . | .
CC(C)(C)NC(=O)C(c1ccncc1)N(C(=O)c1csnn1)c1cccc(F)c1 (configuration not stated) | / | / | . | .
O=[N+]([O-])c1ccc(Cl)c(CNc2ncnc3c2ncn3[C@@H]2CCCCO2)c1 | / | / | 42.9 | .
CCO[C@@H]1OC(C(=O)NCc2ccccc2)=C[C@H](c2csc3ccccc23)[C@H]1CCCO | . | -2.88 | / | .
Cc1cc2ccccc2nc1SCC(=O)c1ccccc1 | / | / | . | 80.8
Nc1ccc(-c2nc3ccc(-c4nc5ccccc5o4)cc3[nH]2)cc1 | . | / | 73.0 | .
COc1cc2nc(/C=C/c3ccc(N(C)C)cc3)sc2cc1SC | 54.9 | . | . | .
CCn1c2ccccc2c2cc(CN3CCc4nc(C)[nH]c(=O)c4C3)ccc21 | / | / | . | .
